# High-throughput results (PubChem BioAssay)
# Hits are enriched below; roughly 4.8% of the tested compounds scored in any of these assays.
# DAX1 inh-1: blocks DAX1 repression of SF-1 activated StAR promoter | HEK293T StAR-luciferase reporter, SF-1/DAX-1 repression relief | inhibition, % at 6.8 µM | hit rate 1.1% among 370,000;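 active = inhibition above the mean over all tested compounds plus 3 SD, cut at about 3.6% in these data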;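 note: 0% = DAX-1 cells with DMSO and 100% = cells lacking DAX-1 with DMSO; higher inhibition means more luminescence from relief of DAX-1 repression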
# hcDAF-12 act: H. contortus DAF-12 activation, primary screen; HEK293 hcDAF-12 lit1-tk-luc reporter, luminescence; 0% DMSO, 100% Δ7-dafachronic acid; AID 652067; hit rate 1.4% among 370,000; activation, % at 6.8 µM;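 active = activation above the mean of all tested compounds plus 3 SD, cut at about 5.5% in these data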;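 note: 100% = response to 3 µM Δ7-dafachronic acid high control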
# ssDAF-12 act: activators of S. stercoralis DAF-12 nuclear receptor | HEK293 ssDAF-12/GRIP1 lit1-tk-luc reporter, luminescence; % of 3 µM dafachronic acid response | activation, % at 6.8 µM | hit rate 1% among 370,000 | AID 652126;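 active = activation above the mean over all tested compounds plus 3 SD, cut at about 0.9% in these data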;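 note: 0% = DMSO-only wells and 100% = 3 µM delta7-dafachronic acid wells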
# DAX1 inh-2: inhibitors of human orphan nuclear receptor DAX1 (NR0B1) | P51843 | HEK293 Gal4-DAX1 luciferase reporter, luminescence | inhibition, % at 6.75 µM | hit rate 0.99% among 340,000 | AID 504766;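 active = inhibition above the mean over all tested compounds plus 3 SD, cut at about 4.2% in these data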;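 note: 0% = DAX1-transfected cells with DMSO and 100% = empty-vector control cells with DMSO; inhibition shows as a rise in luminescence from relieved DAX1 repression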
# Target sequence (P51843 207-470 limits assumed): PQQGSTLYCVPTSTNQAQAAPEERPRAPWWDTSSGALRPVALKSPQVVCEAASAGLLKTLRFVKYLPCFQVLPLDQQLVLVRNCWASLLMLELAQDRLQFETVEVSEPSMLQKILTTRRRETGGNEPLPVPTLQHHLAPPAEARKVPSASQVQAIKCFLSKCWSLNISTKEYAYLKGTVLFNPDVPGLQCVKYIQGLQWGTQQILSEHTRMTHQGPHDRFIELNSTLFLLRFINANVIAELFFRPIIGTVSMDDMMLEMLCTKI
# hgDAF12 agonist: activates the H. glycines DAF-12 receptor ligand-binding domain; activation, % at 6.8 µM; HEK293 GAL4-hgDAF12 UAS-luciferase reporter, agonist luminescence; normalized to butyrate control; hit rate 1.8% among 370,000;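 active = activation above a cutoff set at the mean of all screened compounds plus 3 SD, cut at about 10% in these data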;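 note: 0% = DMSO wells and 100% = sodium butyrate wells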
# SMARCA2 act: SMARCA2 function activation, primary screen; MG213 cells, MMTV-luciferase reporter, dexamethasone, overnight; activation, % at 9.1 µM; hit rate 1% among 370,000; in the data active = activation above about 7.8%;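 note: 0% = vehicle wells and 100% = reference activator wells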
# Numbers without * were called inactive; . = no result shown.
SMILES,DAX1 inh-1,hcDAF-12 act,ssDAF-12 act,DAX1 inh-2,hgDAF12 agonist,SMARCA2 act
O=C(CCN1C(=O)c2cccc3cccc(c23)C1=O)N1CCOCC1,2,3,0,1,13*,0
Cn1c(=O)[nH]c(=O)c2c1nc(Br)n2C/C=N/Nc1ccccc1,3.7*,0,0,1,-2,3
CC1CCCCC12NC(=O)N(Cc1cc(=O)n3ccsc3n1)C2=O (stereo not drawn),0,0,-1,2,4,-3
COc1cc(OC)cc(C(=O)NC(=S)N2CCCCC2c2cccnc2)c1 (stereo not drawn),1,0,-1,4,-2,-1
Cc1ccc(C(=O)/C=C/Nc2ccc3c(c2)OCO3)cc1,1,1,1.6*,1,2,3
C#CCN1C(=O)S/C(=C/C=C/c2ccc(N(C)C)cc2)C1=O,2,4,0,3,13*,4
CCOC(=O)Cn1cc(CN2C(C(=O)OC)CN(Cc3ccc(F)cc3)CCS2(=O)=O)nn1 (stereo not drawn),0,0,-2,.,0,2
Cn1c(=O)[nH]c(=O)c2c1nc(N1CCCCC1)n2CCSc1nc2ccccc2o1,-1,0,0,1,3,-1
NC(=O)CSc1nnc(Cn2c(=O)sc3ccccc32)n1CCc1ccccc1,0,0,-1,4.5*,-2,1
CC(C)[C@@H]1CC2=C(C(=O)OC(C)(C)O2)[C@H](CCc2ccccc2)O1,0,-1,-1,.,-1,4
O=C(NCC(c1ccco1)N1CCN(c2ccccc2)CC1)c1cccs1 (stereo not drawn),-1,1,-1,-1,0,-1
CCN(C[C@H]1N[C@@](Cc2ccccc2)(C(=O)OC)[C@H]2C(=O)N(Cc3ccccc3)C(=O)[C@@H]12)S(=O)(=O)c1ccccc1,0,2,-1,-1,1,-2
COc1ccc(-c2cc3c(=O)n(CC(=O)NCCCN4CCC(N5CCCCC5)CC4)nc(C)n3n2)cc1,4.5*,0,-1,1,1,-2
O=C(COc1ccccc1)Nc1ccc(-c2nnc(-c3ccco3)o2)cc1,1,6.3*,0,0,9,3
O=C(CCC(=O)N1CCOc2ccccc21)NCCCN1CCCCC1,1,0,-1,0,1,-4
CC(=O)c1cnc2cc(C)nn2c1C,1,0,0,0,1,0
O=C1c2ccccc2NC(c2ccccc2Cl)N1N=C1CCCCCC1 (stereo not drawn),2,3,0,1,10*,4
Nc1c(-c2ccc(Cl)cc2)cnn1-c1ccccc1,2,3,1,3,10,3
COc1ccc(-c2csc(C(O)c3ccccc3)n2)cc1 (stereo not drawn),3.8*,3,0,.,5,2
COc1ccc(C(=O)COC(=O)c2n[nH]c3ccccc23)c(OC)c1,4.2*,4,0,2,12*,5
COc1ccc(C)cc1NC(=O)C1COc2ccccc2O1 (stereo not drawn),4.2*,3,-1,-1,2,1
COc1ccc(OC)c(C(=O)N/N=C/c2ccccn2)c1,0,1,-1,4.6*,8,2
COc1ccc2cc(C(=O)NCc3ccco3)c(=Nc3ccc(C(=O)O)cc3)oc2c1,1,5,0,-1,11*,5
COc1ccc(C(=O)N/C(=C\c2ccccc2)C(=O)Nc2ccccc2C(=O)O)cc1,-1,0,0,0,0,-3
c1cnc2ccc3ncccc3c2c1,1,2,-1,5.0*,5,3
O=C(NCCC1=CCCCC1)c1ccc(F)c(S(=O)(=O)N2CCOCC2)c1,0,0,0,-1,1,2
O=c1c2cc3cc(Cl)ccc3nc2ncn1N1CCCCC1,3,3,0.9*,.,6,-3
O=Cc1ccc2cccnc2n1,0,6.1*,2.0*,1,1,-3
Cc1ccc(NC(=O)C2OCCc3ccccc32)cc1C (stereo not drawn),2,2,-1,2,11*,-1
